Here are results for 39 molecules from PubChem BioAssay (NCI).

This is part of a sample that, as a whole, favours compounds with a hit. Of some 79,000 tested, about 15% had one in any assay. Active and inactive are the calls of the source. No stated cut-off is given here; in the data, active means growth inhibition above about 70%; inactive means the rest.

The first assay is described as follows: NCI Yeast Anticancer Drug Screen. Data for the bub3 strain (AID 167). The following applies: S. cerevisiae bub3 mutant strain, at 50.0 µM (retest, dose inferred, filed as 5.0), stronger effect = higher value. The gist of the method: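 Whole-cell yeast assay. The mutant strain was incubated with compounds, and growth inhibition was determined by comparison with vehicle-treated cells.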
Turning to `O=C1C2C3C=CC(C3)C2C(=O)C2C3C=CC(C3)C12` (configuration not stated), the growth inhibition was 96% (active).
With `CCCCOC(=O)c1cnc[nH]c1=O`, the growth inhibition was 14% (inactive).
Same read-out and setting: with `N#CC(c1ccc(Cl)cc1)c1ccc([N+](=O)[O-])cc1` (configuration not stated) the figure was 86% (active); with `CN(C)C(N)=NC#N`, 95% (active); with `CCCCc1c(O)c(N=NC(=O)C[n+]2ccccc2)c2ccccc2c1O`, -1% (inactive).
Consider `CCOC(=O)C(=O)Nc1nc2c(s1)C(=O)c1ccccc1C2=O`, for which the growth inhibition was 96% (active).
Same read-out and setting: then `COc1ccc(C(=O)Nc2ccccc2[N+](=O)[O-])cc1`, with 13% (inactive); and `COc1ccccc1NC(=O)/C(=C/n1c(=S)sc2ccccc21)C(C)=O`, with 30% (inactive).
On the same count and under the same terms, with `Cc1ccc(C)c(C(=O)/C=C/C(=O)O)c1` the figure was 98% (active).

The assay is the same for the next values; noted with them: S. cerevisiae bub3 mutant strain, at 50.0 µM, stronger effect = higher value.
For `CCCCN(CCC(=O)O)c1ccc(/C=C\c2ccnc3ccccc23)cc1`, the growth inhibition is 96.3% (active).
Still for that read-out and setting: with `CC1CC(N)=NC1C(=O)NCCC#N` (configuration not stated) the figure was 62.6% (inactive); with `O=C(CC1(O)CCCCC1)OC1CCCC1`, -58.9% (inactive).
On the same count and under the same terms, with `CN(C)c1nc(-c2ccccc2)cc(-c2ccc(O)cc2)n1` the figure was 60.5% (inactive); with `Oc1cc(C(c2ccccc2)c2ccccc2)c2ccccc2c1O`, 98.2% (active); with `C(=P(c1ccccc1)(c1ccccc1)c1ccccc1)[P+](c1ccccc1)(c1ccccc1)c1ccccc1`, 99% (active).
On to `COC(=O)c1ccc(CCc2cc(O)ccc2O)cc1`, for which the growth inhibition was 98.5% (active).
Regarding `CCCCCCCCCCN`, the growth inhibition is 47.2% (inactive).
On the same count and under the same terms, then `CC[N-]c1nncs1.CC[N-]c1nncs1.CC[N-]c1nncs1.CC[N-]c1nncs1.[Cl][Rh][Cl]`, with 95.6% (active); and `CC(C)C1=CC23CCC4C(C)(C(=O)O)CCCC4(C)C2CC1CC3C#N` (configuration not stated), with 98.5% (active).
In the case of `COc1ccc(/C(Cl)=C(\C=O)c2ccc(Cl)cc2)cc1`, the growth inhibition is 28.1% (inactive).
Take `CCOC(=O)Cc1csc(/N=C\c2c(O)c3ccccc3oc2=O)n1`: the growth inhibition is -27.1% (inactive).
The same measure, in the same setting: then `Cc1cccc(/C=N/NC(=S)Nc2ccccc2)n1`, with 92% (active).
On the same count and under the same terms, with `Nc1nn2c(C(Br)Br)cc(C(Br)Br)nc2c1[N+](=O)[O-]` the figure was 99.5% (active); with `c1ccc2nc3ccccc3nc2c1`, 33.1% (inactive).
The same measure, in the same setting: with `O=c1ccc2nc3ccccc3ccc-2c1` the figure was 62% (inactive); with `C=CCOCC(C)OC(=O)C(C)C` (configuration not stated), 11.8% (inactive); with `CCCCCCOC(=O)CCC(=O)OCCCCCC`, 63.8% (inactive).
For `CC(=O)C(C(C)=O)C1C=CC=CC=C1`, the growth inhibition was 92.5% (active).
The same measure, in the same setting: with `CCCOC(=O)CCCC(=O)N(CC)CC` the figure was -0.6% (inactive); with `CCOC(=O)C(=O)CC1=Nc2ccccc2SC(c2cccc(C)c2)C1` (configuration not stated), 99.1% (active).
With `COc1cc2c(c(-c3cn(C)c4ccccc34)c1OC)OCO2`, the growth inhibition is 84.5% (active).
For `COC(=O)c1c(C)cccc1C1CN=NC12Cc1ccc(C)c(C)c1C2=O` (configuration not stated), the growth inhibition was 78.7% (active).
Same read-out and setting: with `CCCCCCCCCCC(=O)CC(=O)c1c(O)cccc1O` the figure was -1.95% (inactive); with `CCCCCCNC(=S)N/N=C(\C)c1ccccn1`, 90.5% (active); with `Oc1ccc(N=Nc2ccc(Cl)cc2)cc1O`, 97.8% (active).
For the molecule `CCO/C=C1\N=C(C(O)(c2ccc(Cl)cc2)c2ccc(Cl)cc2)OC1=O`, the growth inhibition was 43.1% (inactive).
On the same count and under the same terms, then `Clc1ccc(CN2COc3c(ccc4cccnc34)C2)cc1`, with 77.5% (active); and `Cc1nc(C(N)=S)sc1/C(CC(=O)C(=O)Nc1cccc2ccc(O)cc12)=N\NC(=O)c1ccncc1`, with 13.1% (inactive); and `Nc1ncc(C(=O)c2ccccc2)cc1[N+](=O)[O-]`, with -2.9% (inactive).
Same read-out and setting: with `O=C1C2C3C=CC(C3)C2C(=O)C2C3C=CC(C3)C12` (configuration not stated) the figure was 98.9% (active); with `CCCCOC(=O)c1cnc[nH]c1=O`, 3.55% (inactive).
On the same count and under the same terms, with `N#CC(c1ccc(Cl)cc1)c1ccc([N+](=O)[O-])cc1` (configuration not stated) the figure was 64.3% (inactive); with `CN(C)C(N)=NC#N`, 65.2% (inactive); with `CCCCc1c(O)c(N=NC(=O)C[n+]2ccccc2)c2ccccc2c1O`, 13.5% (inactive).
Turning to `CCOC(=O)C(=O)Nc1nc2c(s1)C(=O)c1ccccc1C2=O`, the growth inhibition is 98.5% (active).
Still for that read-out and setting: then `COc1ccc(C(=O)Nc2ccccc2[N+](=O)[O-])cc1`, with 19.2% (inactive); and `COc1ccccc1NC(=O)/C(=C/n1c(=S)sc2ccccc21)C(C)=O`, with 29.5% (inactive).
Same read-out and setting: with `Cc1ccc(C)c(C(=O)/C=C/C(=O)O)c1` the figure was 64.1% (inactive).

The nature of the next assay: NCI Yeast Anticancer Drug Screen. Data for the mlh1 rad18 strain (AID 175). The following applies: S. cerevisiae mlh1 rad18 strain growth inhibition; at 5.0 µM (retest, dose inferred, filed as 0.5); stronger effect = higher value. In a few lines: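 Test agents were incubated with a yeast strain of defined genotype (DNA damage repair defect). Inhibition of growth was derived by comparison with vehicle-exposed cultures.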
In the case of `CCCCN(CCC(=O)O)c1ccc(/C=C\c2ccnc3ccccc23)cc1`, the growth inhibition is 0% (inactive).
Same read-out and setting: with `CC1CC(N)=NC1C(=O)NCCC#N` (configuration not stated) the figure was 30% (inactive); with `O=C(CC1(O)CCCCC1)OC1CCCC1`, 7% (inactive).
The same measure, in the same setting: with `CN(C)c1nc(-c2ccccc2)cc(-c2ccc(O)cc2)n1` the figure was 24% (inactive); with `Oc1cc(C(c2ccccc2)c2ccccc2)c2ccccc2c1O`, 34% (inactive).
Still for that read-out and setting: with `C(=P(c1ccccc1)(c1ccccc1)c1ccccc1)[P+](c1ccccc1)(c1ccccc1)c1ccccc1` the figure was 99% (active).
Regarding `COC(=O)c1ccc(CCc2cc(O)ccc2O)cc1`, the growth inhibition is 88% (active).
On the same count and under the same terms, with `CCCCCCCCCCN` the figure was 6% (inactive).
The same measure, in the same setting: with `CC[N-]c1nncs1.CC[N-]c1nncs1.CC[N-]c1nncs1.CC[N-]c1nncs1.[Cl][Rh][Cl]` the figure was 15% (inactive); with `CC(C)C1=CC23CCC4C(C)(C(=O)O)CCCC4(C)C2CC1CC3C#N` (configuration not stated), 13% (inactive); with `COc1ccc(/C(Cl)=C(\C=O)c2ccc(Cl)cc2)cc1`, -6% (inactive).
Still for that read-out and setting: then `CCOC(=O)Cc1csc(/N=C\c2c(O)c3ccccc3oc2=O)n1`, with 24% (inactive); and `Cc1cccc(/C=N/NC(=S)Nc2ccccc2)n1`, with -30% (inactive); and `Nc1nn2c(C(Br)Br)cc(C(Br)Br)nc2c1[N+](=O)[O-]`, with 100% (active).
In the case of `c1ccc2nc3ccccc3nc2c1`, the growth inhibition is -11% (inactive).
As for `O=c1ccc2nc3ccccc3ccc-2c1`, the growth inhibition was -117% (inactive).
The same measure, in the same setting: then `C=CCOCC(C)OC(=O)C(C)C` (configuration not stated), with -140% (inactive).
On the same count and under the same terms, with `CCCCCCOC(=O)CCC(=O)OCCCCCC` the figure was -15% (inactive).
Still for that read-out and setting: then `CC(=O)C(C(C)=O)C1C=CC=CC=C1`, with -139% (inactive); and `CCCOC(=O)CCCC(=O)N(CC)CC`, with -5% (inactive).
On to `CCOC(=O)C(=O)CC1=Nc2ccccc2SC(c2cccc(C)c2)C1` (configuration not stated), for which the growth inhibition was 2% (inactive).
On the same count and under the same terms, then `COc1cc2c(c(-c3cn(C)c4ccccc34)c1OC)OCO2`, with 0% (inactive).
The same measure, in the same setting: then `COC(=O)c1c(C)cccc1C1CN=NC12Cc1ccc(C)c(C)c1C2=O` (configuration not stated), with -1% (inactive); and `CCCCCCCCCCC(=O)CC(=O)c1c(O)cccc1O`, with -16% (inactive).
On the same count and under the same terms, with `CCCCCCNC(=S)N/N=C(\C)c1ccccn1` the figure was 97% (active); with `Oc1ccc(N=Nc2ccc(Cl)cc2)cc1O`, -7% (inactive); with `CCO/C=C1\N=C(C(O)(c2ccc(Cl)cc2)c2ccc(Cl)cc2)OC1=O`, -1% (inactive).
Regarding `Clc1ccc(CN2COc3c(ccc4cccnc34)C2)cc1`, the growth inhibition was 2% (inactive).
The same measure, in the same setting: then `Cc1nc(C(N)=S)sc1/C(CC(=O)C(=O)Nc1cccc2ccc(O)cc12)=N\NC(=O)c1ccncc1`, with 14% (inactive).
Still for that read-out and setting: then `Nc1ncc(C(=O)c2ccccc2)cc1[N+](=O)[O-]`, with -138% (inactive).
Take `O=C1C2C3C=CC(C3)C2C(=O)C2C3C=CC(C3)C12` (configuration not stated): the growth inhibition was 60% (inactive).
In the case of `CCCCOC(=O)c1cnc[nH]c1=O`, the growth inhibition was 24% (inactive).
On the same count and under the same terms, with `N#CC(c1ccc(Cl)cc1)c1ccc([N+](=O)[O-])cc1` (configuration not stated) the figure was -5% (inactive); with `CN(C)C(N)=NC#N`, 33% (inactive); with `CCCCc1c(O)c(N=NC(=O)C[n+]2ccccc2)c2ccccc2c1O`, -2% (inactive).
On the same count and under the same terms, then `CCOC(=O)C(=O)Nc1nc2c(s1)C(=O)c1ccccc1C2=O`, with 17% (inactive).
Same read-out and setting: with `COc1ccc(C(=O)Nc2ccccc2[N+](=O)[O-])cc1` the figure was -13% (inactive); with `COc1ccccc1NC(=O)/C(=C/n1c(=S)sc2ccccc21)C(C)=O`, -14% (inactive).
Regarding `Cc1ccc(C)c(C(=O)/C=C/C(=O)O)c1`, the growth inhibition is 42% (inactive).
